Measurements: PubChem BioAssay (EPA / NIEHS)
Calls of active or inactive are those of the source. Rule for the calls: active = hit-call score of the fitted dose curve at least 0.9, where 1 is the maximum; inactive = score below 0.9.

Assay: ATG_MRE_CIS: Attagene CIS-FACTORIAL HepG2 Assay for human Metal Responsive Element (MRE) (AID 2282954)
Details: HepG2 MRE cis-reporter transcription, Attagene multiplex; actives raise or lower the signal
Procedure, shortened: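 Fluorescent reporter fragments separated by capillary electrophoresis give mRNA induction for the MRE unit after 24 h treatment of transfected HepG2 cells. Endogenous transcription-factor activity is read; DMSO serves as negative control and baseline.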

With `Cc1c(C(=O)O)c(O)cc2c1C(=O)c1c(O)c([C@@H]3O[C@H](CO)[C@@H](O)[C@H](O)[C@H]3O)c(O)c(O)c1C2=O` as the molecule, how does the outcome read?
The outcome was “inactive”.

For `Cc1cc(NC(=O)C(=O)O)cc(C)c1Oc1ccc(O)c2c1CCC2`, which outcome is on record?
Its outcome is “inactive”.

Which AC50 does the source give for `CCCCCCCCCCO` here?
The AC50 was 160 µM (active).

Which AC50 does the source give for `CCc1c(C(=O)NN2CCCCC2)nn(-c2ccc(Cl)cc2Cl)c1-c1ccc(Br)cc1` here?
The AC50 was 4.76 µM (active).

Which outcome does the source give for `COc1cc(S(=O)(=O)O)c(C)cc1N=Nc1c(O)ccc2cc(S(=O)(=O)O)ccc12` here?
Its outcome is “inactive”.

For `CCOC(=O)C(C)(C)Oc1ccc(Cl)cc1`, which outcome is on record?
Its outcome is “inactive”.

With `CN1CCN(Cc2cc(-c3ccc4[nH]c(=O)oc4c3)co2)[C@@H](c2ccc(F)cc2)C1` as the molecule, how does the AC50 read?
Its AC50 is 48.6 µM (active).

With `FC(F)(F)C(F)(F)C(F)(F)C(F)(F)C(F)(F)C(F)(F)CCI` as the molecule, how does the outcome read?
Its outcome is “inactive”.

With `CNC(=O)[C@H]1O[C@@H](n2cnc3c(NCc4cc(Cl)ccc4OCc4cc(C)no4)ncnc32)[C@H](O)[C@@H]1N` as the molecule, how does the outcome read?
Its outcome is “inactive”.

With `CCCCc1ccc2c(n1)[C@@H](c1ccc(OC)cc1C[C@H](C)C(=O)O)[C@H](C(=O)O)[C@H]2c1ccc2c(c1)OCO2` as the molecule, how does the outcome read?
Its outcome is “inactive”.

Which outcome does the source give for `O=C(O)CCCCC(=O)O` here?
The outcome was “inactive”.

With `CCCCCCCCCCCC(=O)OC` as the molecule, how does the outcome read?
The outcome was “inactive”.

For `Cc1ccc(Cl)cc1`, which outcome is on record?
Its outcome is “inactive”.

Which outcome does the source give for `CC(CO)OC(C)CO` (configuration not stated) (tested in a mixture with another compound) here?
The outcome was “inactive”.

With `COCCOCCOC` as the molecule, how does the outcome read?
Its outcome is “inactive”.

Which outcome does the source give for `CC(=O)OCCOCCOCCOC(C)=O` here?
Its outcome is “inactive”.

For `COc1cc(-c2nc(NC(=O)c3cc4cc(C)cc(C)c4n3CC(=O)O)sc2CCC2CCCCC2)c(OC)cc1Cl`, which AC50 is on record?
The AC50 was 6.2 µM (active).
